About 480 (22%) of roughly 2,200 compounds were called active. How the calls were made is not given here. These entries were drawn from the full list. Results with a measured potency or affinity are listed apart.
Assay: S. Typhimurium GFP fluorescence dose response in modified counterscreen for PhoP regulon inhibitor project (AID 1981)
Details: 4 h; series mostly up to 150 µM

| Structure (SMILES) | outcome |
| --- | --- |
| O=C(CSc1nnc2c(Cl)cc(Cl)cn12)NC1CCS(=O)(=O)C1 (configuration not stated) | inactive |
| COc1ccc(/C=C2\CN(Cc3ccccc3)C/C(=C\c3ccc(OC)cc3)C2=O)cc1 | inactive |
| Cc1cccc(C)c1NC(=O)CSc1nnc(NC(=O)CN2CCOCC2)s1 | inactive |
| Cc1cc(C(=O)N/N=C/C=C/c2ccc3c(c2)OCO3)n[nH]1 | inactive |
| O=C(N/N=C/c1cccn1-c1ccc([N+](=O)[O-])cc1)C(O)c1ccccc1 (configuration not stated) | inactive |
| Cc1cc(C(=O)N/N=C/c2cccc([N+](=O)[O-])c2O)n[nH]1 | inactive |
| CN(C)C(=O)c1cn(N(C)c2ncc(C(F)(F)F)cc2Cl)c(=O)c2ccccc12 | inactive |
| Cc1ccc(-c2cc(-c3ccc(Cl)cc3)c(C#N)c(N)n2)o1 | inactive |
| CC(=O)c1cccc(NC(=O)NCc2ccco2)c1 | inactive |
| Nc1nc(-c2ccc(Br)cc2)cs1 | inactive |
| COc1ccc(-c2cc(N3CCCC3)n3ncnc3n2)cc1 | inactive |
| Cc1ccccc1NC(=S)N(CCCN1CCOCC1)Cc1ccccn1 | inactive |
| O=c1[nH]c2ccccc2n1C1=CCCC1 | inactive |
| CCn1c(Cc2c(C)[nH]c3ccccc23)n[nH]c1=S | inactive |
| Cc1cccc(C)c1NC(=O)CCCSc1nnc(-c2ccc(Cl)cc2)n1-c1ccccc1 | inactive |
| COc1ccccc1-c1cc(C(=O)Nc2cc(C)nn2-c2ccccc2)no1 | inactive |
| Cc1ccc(-n2nc(-c3ccc(N)cc3)cc2N)cc1 | inactive |
| O=C(OCC(=O)c1ccccc1Cl)c1cnccn1 | inactive |
| O=C(c1cc2ncc(Br)cn2n1)N1CCOCC1 | inactive |
| Cc1[nH]c2ccccc2c1C(O)CN1CCN(c2cccc(C(F)(F)F)c2)CC1 (configuration not stated) | inactive |
| CC(=O)Oc1c2occc2cc2ccc(=O)oc12 | inactive |
| COc1cc(C2Nc3cccc4cccc(c34)N2)cc(OC)c1OC(C)=O | inactive |
| O=C(NCCNS(=O)(=O)c1cccc(C(F)(F)F)c1)c1cc(OCC(F)(F)F)ccc1OCC(F)(F)F | inactive |
| O=c1c(Br)c(Br)cnn1-c1ccccc1 | inactive |
| CCCOC(=O)C(C)n1cnc2sc(C)c(C)c2c1=O (configuration not stated) | inactive |

| Structure (SMILES) | outcome |
| --- | --- |
| Clc1ccc(OCCn2cnc3ccccc32)cc1 | inactive |
| S=C(Nc1ccccc1)Nc1nc2ccccc2n1CCOc1ccc(Cl)cc1 | inactive |
| COC(=O)Cn1c(C)nc2ccccc21 | inactive |
| Cc1ccc(OCc2nc3ccccc3[nH]2)cc1 | inactive |
| COc1ccc(C(=O)C(CO)Oc2ccccc2OC)cc1OC (configuration not stated) | inactive |
| COc1ccccc1OCc1ccc(C(=O)N2CCN(C(=O)c3ccco3)CC2)cc1 | inactive |
| COc1ccc(OCCSc2nnc3sc4ccccc4n23)cc1 | inactive |
| CCOC(=O)CCC(NC(=O)c1ccc(NCN2C(=O)CCC2=O)cc1)C(=O)OCC (configuration not stated) | inactive |
| CC(=O)c1c(C)nc(-c2ccc(Cl)cc2)nc1N=CN(C)C | inactive |
| Cc1cccc(C=Nc2ccc3c(c2)oc2ccccc23)c1O | inactive |
| CCc1cccc2c(C#N)cn(CC(=O)NCCOC)c12 | inactive |
| C/C(=N\n1nnnc1Nc1ccccc1)c1ccc(N)cc1 | inactive |
| Cc1ccc2c(c1)C(c1ccccc1)NCC(=O)N2 (configuration not stated) | inactive |
| Cc1cc(C)nc(NC(=O)Cc2cccs2)n1 | inactive |
| COc1ccc(/C=C/C(=O)O)cc1COc1cccc(C)c1 | inactive |
| Cc1cccc(OCC(=O)NNc2c3ccccc3nc3ccccc23)c1 | inactive |
| C=CCN=C(NC#N)SCc1ccccc1Cl | inactive |
| Cc1cc(C)c(NC(=O)COc2ccccc2C(=O)Nc2ccc3c(c2)oc2ccccc23)c(C)c1 | inactive |
| O=C1Nc2ccccc2/C1=C/c1cnc[nH]1 | inactive |
| Cc1ccccc1OCCCCCn1ccnc1 | inactive |
| Cc1nn(-c2ccccc2)c2sc(-c3n[nH]c(=S)o3)cc12 | inactive |
| COc1ccc(OC)c(S(=O)(=O)N2c3cc(F)ccc3CCC2C)c1 (configuration not stated) | inactive |
| Cc1cccc(Sc2c([N+](=O)[O-])ncn2C)c1 | inactive |
| Clc1ccc(OCCn2ccnc2)c2ccccc12 | inactive |
| Cc1ccc(C(=O)COC(=O)CNS(=O)(=O)c2ccccc2)cc1[N+](=O)[O-] | inactive |

| Structure (SMILES) | outcome |
| --- | --- |
| O=C1/C(=C/c2ccccc2)NC(=S)N1C(c1ccccc1)c1ccccc1 | inactive |
| Cc1cc(C(=O)NNC(=S)NC(=O)/C=C/c2ccccc2Cl)n[nH]1 | inactive |
| CN(c1ccccc1)S(=O)(=O)c1cc(C(=O)Nc2nc3ccccc3[nH]2)ccc1Cl | inactive |
| COC(=O)CSc1nnc(-c2ccco2)n1Cc1ccco1 | inactive |
| Cc1ccccc1Cn1c(=N)n(CC(=O)c2ccco2)c2ccccc21 | inactive |
| O=C(CN1CCCCC1)Nc1cccc(Br)c1 | inactive |
| NC(=O)c1oc2ccccc2c1NC(=O)CN1CCCCC1 | inactive |
| O=C(CSc1nnc2n(C3CCCCC3)c(=O)c3ccccc3n12)OC1CCCCC1 | inactive |
| OC(COc1ccc2ccccc2c1Br)Cn1ccnc1 (configuration not stated) | inactive |
| COc1cc(C)ccc1OCCCOc1ccccc1Br | inactive |
| COc1cccc(NC(=O)Cn2c(=O)n(CCCC(=O)NCc3ccco3)c(=O)c3ccccc32)c1 | inactive |
| Cc1ccc(N(CC(=O)N/N=C/c2ccco2)S(=O)(=O)c2ccccc2)cc1 | inactive |
| CCCc1ccc(C(=O)CCC(=O)O)cc1 | inactive |
| Nc1nonc1C(=O)NCCN=Cc1cc(Cc2ccccc2)cc(Br)c1O | inactive |
| COc1cccc(C=NCCNC(=O)c2nonc2N)c1O | inactive |
| Nc1nonc1-n1nnc(C(=O)N/N=C/c2ccc(Br)cc2)c1CSC1=NCCS1 | inactive |
| CC(C)n1cc(C(=O)N2CCCC(N3CCN(c4ccc(F)cc4)CC3)C2)cn1 (configuration not stated) | inactive |
| O=C(CSc1nc2ccccc2o1)Nc1ccc(N2CCOCC2)c(Cl)c1 | inactive |
| O=C(c1ccccc1)N1CCSC1=S | inactive |
| CC1(C)CC(=O)C(/C=N/c2ncccc2C(=O)O)=C(O)C1 | inactive |
| CCCCCn1c(N)c(C(=O)NCc2cccs2)c2nc3ccccc3nc21 | inactive |
| O=C(c1ccc2nc(N3CCOCC3)sc2c1)N1CCC(Cc2ccccc2)CC1 | inactive |
| COc1ccc(-c2nnn(CC(=O)N(Cc3ccco3)C(C(=O)NCC3CCCO3)c3ccco3)n2)cc1 (configuration not stated) | inactive |
| C#CC(=O)N(c1cc(OC)ccc1OC)C(C(=O)NC1CCCC1)c1cccs1 (configuration not stated) | inactive |
| CCC(C)NC(=O)c1ccccc1NC(=O)C(C)N(c1ccccc1)S(C)(=O)=O (configuration not stated) | inactive |

| Structure (SMILES) | outcome |
| --- | --- |
| CN(C)c1ccc(Nc2nc(-c3cccnc3)cs2)cc1 | inactive |
| Nc1nc(-c2ccc3c(c2)OCCO3)cs1 | inactive |
| CCn1c2ccccc2c2cc(N)ccc21 | inactive |
| CCc1cccc(NC(=O)Nc2cccs2)c1 | inactive |
| COc1ccc(N=c2cc(-c3ccc(OC)cc3)oc3ccccc23)cc1 | inactive |
| CCCNC(=O)CSc1nnc(C)s1 | inactive |
| Cn1ccnc1C(O)c1ccc(OCc2ccccc2)cc1 (configuration not stated) | inactive |
| CSc1nnc2c3c4c(sc3nc(-n3nc(C)cc3C)n12)COC(C)(C)C4 | inactive |
| COc1ccc(NC(=O)c2ccc(OC)cc2)cc1 | inactive |
| FC(F)(F)C1=CC(c2ccc(Br)cc2)=NCCN1 | inactive |
| N=c1scc(-c2ccccc2)n1/N=C/c1ccco1 | inactive |
| COc1ccc(-c2nnc(SCCC(=O)O)n2-c2ccccc2)cc1 | inactive |
| O=C(NCCNc1ccc([N+](=O)[O-])cc1C(F)(F)F)c1cccc(F)c1 | inactive |
| Oc1ccc(Br)cc1-c1nc2cnccn2c1NC1CCCCC1 | inactive |
| O=C1CCCc2nc(N3CCN(Cc4ccccc4)CC3)ncc21 | inactive |
| COc1ccccc1CC1(C)NC(=O)N(CC(=O)N2CC(C)OC(C)C2)C1=O (configuration not stated) | inactive |
| Cc1ccccc1OCCSCc1nc2ccccc2[nH]1 | inactive |
| O=C(Nc1ccc(S(=O)(=O)Nc2nccs2)cc1)c1cc(-c2ccccc2)nc2ccccc12 | inactive |
| CC(CN1CCOCC1)C(=O)c1ccccc1 (configuration not stated) | inactive |
| Cc1ccc(C(=O)c2ccccc2C(=O)O)c(O)c1 | inactive |
| Cc1cc(C(=O)NCc2cccs2)cs1 | inactive |
| CCCc1cc(N2CCN(c3ccccn3)CC2)n2nc(C)c(-c3ccccc3)c2n1 | inactive |
| COc1ccc(CNc2nc3c(c(=O)[nH]c(=O)n3C)n2CCCc2ccccc2)cc1 | inactive |
| COc1nc(-c2ccccc2)ccc1-c1noc(C)n1 | inactive |
| NCCCCCc1nnc(SCc2ccc(Cl)cc2Cl)o1 | inactive |

| Structure (SMILES) | outcome |
| --- | --- |
| Cc1ccc([N+](=O)[O-])cc1-c1ccc(/C=C(\C#N)c2[nH]nc(N)c2C#N)o1 | inactive |
| CNC(=O)CN(c1ccc(F)cc1)S(=O)(=O)c1cc(C)ccc1OC | inactive |
| CCN1C(=O)N/C(=C/c2ccc(Sc3ccc(C)cc3)o2)C1=O | inactive |
| O=C(CCCCCNc1nc(=S)[nH]c2ccccc12)NCCc1c[nH]c2ccccc12 | inactive |
| Cc1ccc2nc(NNC(=O)c3ccc(S(=O)(=O)N4CCc5ccccc5C4)cc3)sc2c1 | inactive |
| C=CCNCC#CCOc1ccc(OC)cc1 | inactive |
| Cn1cccc1C(=O)OCc1csc(-c2ccccc2)n1 | inactive |
| Cc1ccc(S(=O)(=O)NCc2ccc(C(=O)N3CCN(c4ccccn4)CC3)cc2)cc1 | inactive |
| O=C(CCCN1Cc2ccccc2C1)c1ccc(F)cc1 | inactive |
| CCOC(=O)N1CCC(NC(=O)CCC(=O)c2ccccc2)CC1 | inactive |
| CN1C(=S)N(c2ccccc2)C(=O)/C1=C/c1ccco1 | inactive |
| Cc1ccc(C(=O)Nc2ccccc2C(N)=O)o1 | inactive |
| COc1cccc(-n2c(SCc3cc(=O)oc4cc(O)c(O)cc34)nc3ccccc3c2=O)c1 | inactive |
| Cc1cccc(-n2c(N)cc(=O)[nH]c2=S)c1 | inactive |
| C/C(=N\NC(=O)c1ccccc1)c1ccc2c(c1)OCO2 | inactive |
| CCOc1ccccc1NS(=O)(=O)c1ccc(Br)s1 | inactive |
| Clc1ccc(OCCCn2ccnc2)c(Br)c1 | inactive |
| Clc1ccc(Nc2ccc(NCc3ccccc3)nn2)cc1 | inactive |
| CCCCNCCCOc1cccc(Cl)c1Cl | inactive |
| Clc1cc(Br)ccc1OCCn1ccnc1 | inactive |
| O=C(COc1ccc(Br)cc1Cl)NC(=O)NCc1ccccc1 | inactive |
| CC(C)NCCCOc1ccc(Cl)cc1Br | inactive |

Reference: PubChem BioAssay AID1981 (Southern Research Specialized Biocontainment Screening …, 2009)
